Compound activity as filed in PubChem.
HepG2 viability: counter-screen for TGF-b inhibitors: cytotoxicity in HepG2 cells; 410,000 compounds, 0.76% hits; Potency, µM (doses to about 46.1 µM), for the others: at the highest dose activity change, negative = cytotoxicity, hits mostly cytotoxic; AID 588856; HepG2 CAGA-GFP viability, ATP luminescence, 18 h
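CellTiter-Glo luminescence gave cytotoxicity after 18 hours at 37 degrees C. The cells were HepG2 CAGA-GFP in 1% FBS DMEM, stimulated with 500 pg/mL TGF-beta after compound addition. %Activity was normalised to no-cell wells (complete cell-killing) and DMSO (no toxicity), and curves were fitted and classified.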
ATXN2 expr inh: inhibitors of ATXN2 expression. Potency, µM (titrated, usually from 57 µM), for inactives: at the top dose activity change, negative = inhibition, hits mostly inhibitors. HEK-293 ATXN2-luciferase reporter, luminescence, 24 h. 360,000 compounds, 0.72% hits; further: on the % scale 0 is the no-effect control and ±100 the full control effect; nearly all actives have a fitted effect of over 55% in size
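qHTS (up to 57 uM final) was run with 24 h compound exposure of reporter cells at 37 °C. Each well was multiplexed: SteadyGlo luminescence measured ATXN2-luciferase expression after a fluorogenic Gly-Phe-AFC viability readout (25 uM final).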
HT1080NT lethal: kills 2HG-producing HT-1080-NT fibrosarcoma cells; HT-1080-NT fibrosarcoma viability, CellTiter-Glo ATP luminescence, 48 h; Potency, µM (highest dose often 46.1 µM), inactives show at the highest dose activity, negative = less viability, usual class: cytotoxic; AID 686970; 360,000 compounds, 1.6% hits;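 further: NT is the 2HG producing partner of a matched IDH1 knockdown line; 0% = DMSO-treated cells and -100% = media-only wells without cells; nearly all actives have a fitted effect of over 55% in size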
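HT-1080-NT; 750 cells/well; 5% FBS RPMI; 48 h compound, 37 degrees C; CellTiter-Glo luminescence; curve fitting and curve-class assignment.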
S2 tox: viability counter-screen for ATXN expression inhibitors | S2 cells (HEK-293 line with an ATXN2-luciferase reporter) viability, CellTiter-Fluor protease fluorescence, 24 h | Potency, µM (highest dose often 56.7 µM), actives largely listed as cytotoxic | 400,000 compounds, 0.49% hits; further: nearly all actives have a fitted effect of over 40% in size
HT1080 IDH1KD tx: kills HT-1080 cells with IDH1 knockdown. HT-1080 IDH1 knockdown viability, ATP luminescence, 48 h. Potency, µM (highest dose often 46.1 µM), for inactives: at the highest dose activity, negative = toxicity, actives largely listed as cytotoxic. 360,000 compounds, 2% hits;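 further: 0% = DMSO wells and -100% = cell-free medium wells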
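Using the IDH1-knockdown HT-1080 line run in the same batch and compound series as the NT line, viability after 48 h at 37 °C was determined by CellTiter-Glo luminescence and expressed as % activity.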
TGFb SMAD3 inh: inhibitors of TGF-b signaling; AID 588855; HepG2 CAGA-GFP TGF-b/SMAD3 reporter, GFP fluorescence, 18 h; TGF-beta stimulated, 500 pg/mL final; Potency, µM (top dose mostly 46.1 µM), for the others: at the top dose activity, negative = inhibition, usual class: inhibitors; 410,000 compounds, 1.2% hits; further: on the % scale 0 is the no-effect control and ±100 the full control effect; nearly all actives have a fitted effect of over 65% in size
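Using HEPG2 CAGA-GFP reporter cells at 1000 cells/well, we pinned test compounds, stimulated with recombinant TGF-beta (500 pg/mL final) and measured total well GFP after 18 h.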
* marks the source's active call; other numbers are inactive results; i = inactive; u = inconclusive; x = no result given; [ ] = dose if it differs, or a comment. A selection: hits, their analogues and other compounds. The true share with any hit is near 3.8%. The call rests on the fitted dose curve; in most records, active means well fitted curve in the direction sought with a large enough effect; inconclusive means small, poorly fitted or top-dose-only effect, or another doubt; inactive means no such curve, though single readings can be large; an effect the other way counts as inactive or inconclusive. Potency means the concentration at half of the fitted maximal effect.

SMILES	HepG2 viability	ATXN2 expr inh	HT1080NT lethal	S2 tox	HT1080 IDH1KD tx	TGFb SMAD3 inh
CN(N=O)c1ccc2c(c1)Cc1ccccc1-2	-62%	x	x	x	x	-22%
COC(=O)c1c(C)sc(-c2c(-c3ccc4c(c3)OCCO4)[nH]c3c2c(=O)[nH]c(=O)n3C)c1O	3%	x	x	x	x	-3%
CCCCN(CC)CCNC(=O)c1cc2c(=O)[nH]c3ccc(C)cc3c2s1	-71%	-14%	16µM*	i	18µM*	u
O=C1N/C(=N\N=C\c2cccs2)SC1Cc1ccc(Cl)cc1 (stereo not drawn)	-26%	-13%	18µM*	i	23µM*	-19%
OCC1(CCOc2ccccc2)CCN(CC2=Cc3cc(Cl)ccc3OC2)CC1	-68%	u	-22%	i	18µM*	u
O=C(O)c1cccc(Cn2c(Cl)c(/C=N/NC(=O)c3ccccc3Cl)sc2=O)c1	16%	-13%	9%	u	0%	-15%
O=C(c1ccccc1F)n1c2c(c3ccccc31)CCCC2	-14%	-15%	u	i	15µM*	-24%
CC[n+]1c(/C=C/C=C/N(C(C)=O)c2ccccc2)sc2cc(OC)ccc21	-37%	20µM*	u	32µM*	u	168%
CC(C)(C)n1ncc2c(=O)n(Cc3ccc(C(F)(F)F)cc3)cnc21	-33%	x	x	x	x	-23%
O=Cc1ccc(/C=C2/C=Cc3ccccc32)cc1	14%	x	x	x	x	4%
CCc1nc2c(OCc3cccc(OC)c3)cccn2c1N(C)C(=O)c1ccccc1F	-25%	-7%	-8%	u	-18%	14%
Cc1cc(C)c2sc(NNC(=O)c3ccc(S(=O)(=O)N4CCc5ccccc5C4)cc3)nc2c1	-16%	u	u	u	u	u
COc1cc(=O)n2c(c1C(=O)NC(C)c1ccco1)CCN(Cc1cc(C)ccc1C)CC2 (stereo not drawn)	x	x	x	i	x	x
CCc1ccc(C2CC(=O)NC(NC(=O)c3ccc(C(C)(C)C)cc3)=N2)cc1 (stereo not drawn)	-3%	2%	x	i	x	0%
Cc1cccc(C(=O)Nc2cc3nn(-c4ccc(C(C)C)cc4)nc3cc2C)c1	14%	5%	x	u	x	2%
O=C(O)c1ccc(Cn2cc(/C=C\[N+](=O)[O-])c3ccccc32)o1	12%	x	0%	x	-2%	7%
O=C(NNC(=O)c1cc(-c2ccccc2)nc2ccccc12)Nc1cccc(Cl)c1	-34%	-26%	18µM*	u	u	u
CC1CN(C(=O)N2c3ccccc3Sc3ccccc32)CC(C)O1 (stereo not drawn)	0%	36%	-19%	i	-27%	-29%
CCc1ccc(O)c(CNCCNCc2cc(CC)ccc2O)c1	16µM*	u	-30%	u	-17%	u
COc1ccc(C(=O)N2C=Cc3ccccc3C2C#N)cc1 (stereo not drawn)	-6%	x	3%	i	-2%	1%
CCC1CN(CC(=O)NC(C)c2c(C)nn(C)c2C)Cc2cc(OC)ccc2O1 (stereo not drawn)	x	x	x	i	x	x
O=c1[nH]c2ccc(NCc3ccc(-c4ccccc4F)o3)cc2[nH]1	-12%	1%	x	i	x	-5%
O=C(/C=C/c1cc(Br)ccc1O)c1ccco1	11µM*	u	9.2µM*	x	9.2µM*	u
COc1ccc(C(=O)Cn2c(C)nc([N+](=O)[O-])c2Br)cc1	-27%	u	u	u	u	u
COc1ccc(OC)c(C=C2CCc3ccccc3C2=O)c1	3%	0%	u	u	u	-23%
SMILES	HepG2 viability	ATXN2 expr inh	HT1080NT lethal	S2 tox	HT1080 IDH1KD tx	TGFb SMAD3 inh
CC(C)OC(=O)c1cc2c(ccn2C)n1CC(=O)N(Cc1ccccc1)c1ccc(F)cc1	-21%	u	u	u	21µM*	u
COc1ccc(OCCCn2c(CCNC(=O)C3CCCCC3)nc3ccccc32)cc1	-17%	x	x	x	x	10µM*
COc1ccc(CCC(=O)Nc2c(-c3ccc(N(C)C)cc3)[nH][nH]c2=O)cc1	-89%	20µM*	-16%	u	-27%	u
CN(Cc1cnc2ccccn12)C1CCN(c2cccc(NC(=O)c3cccnc3)c2)CC1	x	x	x	i	x	x
O=C(c1ccccc1-c1ccccc1)N1CCN(c2ccccn2)CC1	-47%	-13%	5.8µM*	i	6.5µM*	-26%
COCCN(C)C(=O)c1cnn(-c2nccc(-c3cc(C)sc3C)n2)c1C	x	x	x	i	x	x
CN(C)S(=O)(=O)c1cccc(NC(=O)COC(=O)CCSc2ccc(Cl)cc2)c1	2%	-9%	0%	i	2%	8%
COc1cc(C(=O)Oc2c(CN3CCOCC3)cc(Cl)c3cccnc23)cc(OC)c1OC	-88%	1.6µM*	u	1.6µM*	u	4µM*
O=C(N/N=C/c1ccccn1)c1cc(-c2ccncc2)nc2ccccc12	11%	u	9%	u	14%	9%
CCCCC(=O)NC(c1ccc(N(CC)CC)cc1)c1ccc2cccnc2c1O (stereo not drawn)	-47%	2.8µM*	u	i	u	u
CCOc1ccc2nc(NC(=O)c3ccco3)sc2c1	-52%	-29%	21µM*	i	18µM*	-6%
O=C(Nc1ncccc1O)c1ccc(S(=O)(=O)Nc2ccccc2)cc1	-19%	80%	13µM*	i	9.2µM*	-6%
Oc1[nH]c2ccccc2c1N=NC(=S)NCC1CCCO1 (stereo not drawn)	-9%	u	1%	i	-5%	-9%
CC1CC(C)CN(C(C(=O)NC2CCCCC2)c2cc3ccccc3o2)C1 (stereo not drawn)	-24%	-32%	u	i	u	16µM*
COc1cc(Cl)nn(-c2ccccc2)c1=O	8%	-15%	9%	i	3%	7%
CCNc1ccc(Br)cc(C(=O)/C=C/c2ccccc2Cl)c1=O	-61%	20µM*	u	u	13µM*	37%
O=C(N/N=C/c1ccc2c(c1)OCO2)c1cc(-c2ccncc2)nc2ccccc12	-1%	-2%	u	i	2.6µM*	-31%
S=c1nc(-c2ccccc2Br)[nH][nH]1	-11%	-3%	7.1µM*	i	10µM*	5%
O=[N+]([O-])c1cc(C(F)(F)F)cc([N+](=O)[O-])c1NCCNC(=S)Nc1cccc(F)c1	-126%	u	-24%	u	-22%	11µM*
